Source: the supplement of paper PMC10849652
The full data set covers some 7,900 targets. This sample favours those with a hit. About 0.6% of all pairs of compound and target were hits.

Legend:
Experiment in all cases: log2 fold change, soluble protein after heating vs DMSO (PISA); higher = thermal stabilisation; K562 cells, 10 uM, 30 min; active = over 0.2 and 3.5 SD of the protein, either way, in both replicates (recomputed)
saracatinib = compound: CN1CCN(CCOc2cc(OC3CCOCC3)c3c(Nc4c(Cl)ccc5c4OCO5)ncnc3c2)CC1 [saracatinib]
In short: (§1)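 Thermal stability values are relative to control samples and come from duplicates. They are expressed as log2 fold changes. For measurement, K562 cells (2×10^6 cells/mL) received 10 μM compound for 30 min, and aliquots were heated for 3 min over 48°C-58°C, pooled, and extracted at 4°C in PBS with 0.5% NP-40. Soluble protein, the supernatant after 21,000xg for 90 min, was quantified by TMTpro 16plex LC-MS/MS with equalised channel sums.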

alvocidib = compound: CN1CC[C@H](c2c(O)cc(O)c3c(=O)cc(-c4ccccc4Cl)oc23)[C@H](O)C1 [alvocidib]
In short: as §1

Tubastatin A = compound: CN1CCc2c(c3ccccc3n2Cc2ccc(C(=O)NO)cc2)C1 [Tubastatin A]
In short: as §1

[1] = compound: CNC(=O)C1=CC=CC=C1NC2=NC(=NC=C2Cl)NC3=C(C=C(C=C3)N4CCOCC4)OC
In short: as §1

defactinib = compound: CNC(=O)c1ccc(Nc2ncc(C(F)(F)F)c(NCc3nccnc3N(C)S(C)(=O)=O)n2)cc1 [defactinib]
In short: as §1

rucaparib = compound: CNCc1ccc(-c2[nH]c3cc(F)cc4c3c2CCNC4=O)cc1 [rucaparib]
In short: as §1

[2] = compound: CNc1nc(-c2ccc3c(N)n[nH]c3c2)cc(N2C[C@@H](C(=O)NC3CCCCC3)CC[C@H]2C)n1
In short: as §1

encorafenib = compound: COC(=O)N[C@@H](C)CNc1nccc(-c2cn(C(C)C)nc2-c2cc(Cl)cc(NS(C)(=O)=O)c2F)n1 [encorafenib]
In short: as §1

[3] = compound: COC(=O)[C@H](CCSC)NC(=O)C1=C(C=C(C=C1)NC[C@H](CS)N)C2=CC=CC=C2
In short: as §1

[4] = compound: COC1=CC=C(C=C1)CN2C=CC3=C2C=C(C=C3)C(=O)NO
In short: as §1

zotarolimus = compound: CO[C@H]1C[C@@H]2CC[C@@H](C)[C@@](O)(O2)C(=O)C(=O)N2CCCC[C@H]2C(=O)O[C@H]([C@H](C)C[C@@H]2CC[C@H](n3cnnn3)[C@H](OC)C2)CC(=O)[C@H](C)/C=C(\C)[C@@H](O)[C@@H](OC)C(=O)[C@H](C)C[C@H](C)/C=C/C=C/C=C/1C [zotarolimus]
In short: as §1

idasanutlin = compound: COc1cc(C(=O)O)ccc1NC(=O)[C@@H]1N[C@@H](CC(C)(C)C)[C@](C#N)(c2ccc(Cl)cc2F)[C@H]1c1cccc(Cl)c1F [idasanutlin]
In short: as §1

alisertib = compound: COc1cc(Nc2ncc3c(n2)-c2ccc(Cl)cc2C(c2c(F)cccc2OC)=NC3)ccc1C(=O)O [alisertib]
In short: as §1

[5] = compound: COc1cccc2cc(-c3nc([C@H]4CC[C@H](C(=O)O)CC4)n4ncnc(N)c34)[nH]c12
In short: as §1

pictilisib = compound: CS(=O)(=O)N1CCN(Cc2cc3nc(-c4cccc5[nH]ncc45)nc(N4CCOCC4)c3s2)CC1 [pictilisib]
In short: as §1

[6] = compound: COc1cc2nc(-c3cc(F)ccc3O)nc(N[C@@H]3CNC[C@H]3C(C)(C)O)c2cc1OC
In short: as §1

lapatinib = compound: CS(=O)(=O)CCNCc1ccc(-c2ccc3ncnc(Nc4ccc(OCc5cccc(F)c5)c(Cl)c4)c3c2)o1 [lapatinib]
In short: as §1

sotrastaurin = compound: CN1CCN(c2nc(C3=C(c4c[nH]c5ccccc45)C(=O)NC3=O)c3ccccc3n2)CC1 [sotrastaurin]
In short: as §1

filanesib = compound: CON(C)C(=O)N1N=C(c2cc(F)ccc2F)S[C@@]1(CCCN)c1ccccc1 [filanesib]
In short: as §1

gefitinib = compound: COc1cc2ncnc(Nc3ccc(F)c(Cl)c3)c2cc1OCCCN1CCOCC1 [gefitinib]
In short: as §1

Measured: log2 fold change

RALGPS2 (UniProt Q86X27)
Chain of UniProt Q86X27 (Q86X27 whole entry, looked up): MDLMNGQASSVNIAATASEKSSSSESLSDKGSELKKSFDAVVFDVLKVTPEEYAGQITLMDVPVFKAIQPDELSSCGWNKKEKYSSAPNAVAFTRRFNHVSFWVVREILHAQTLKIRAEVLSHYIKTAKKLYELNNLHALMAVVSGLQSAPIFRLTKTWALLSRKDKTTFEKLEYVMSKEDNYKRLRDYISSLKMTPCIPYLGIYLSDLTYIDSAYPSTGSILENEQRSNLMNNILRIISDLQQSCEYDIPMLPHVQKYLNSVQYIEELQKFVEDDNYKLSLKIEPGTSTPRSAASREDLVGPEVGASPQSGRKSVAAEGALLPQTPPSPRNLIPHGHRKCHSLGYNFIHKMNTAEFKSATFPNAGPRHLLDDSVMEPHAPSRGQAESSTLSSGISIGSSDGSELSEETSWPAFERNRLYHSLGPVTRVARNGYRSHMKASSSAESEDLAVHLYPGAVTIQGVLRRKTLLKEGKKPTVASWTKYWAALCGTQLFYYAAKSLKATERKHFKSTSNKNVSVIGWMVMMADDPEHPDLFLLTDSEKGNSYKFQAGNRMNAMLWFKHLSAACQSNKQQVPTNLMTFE
inactive: saracatinib -0.042 | alvocidib 0.192 | Tubastatin A 0.18 | [1] -0.098 | defactinib 0.176 | rucaparib -0.133 | [2] 0.159 | encorafenib 0.425 | [3] -0.101 | [4] 0.246 | zotarolimus 0.038 | idasanutlin -0.062 | alisertib 0.109 | [5] 0.132 | pictilisib 0.165

RPS3 (UniProt E9PJN9)
inactive: saracatinib -0.069 | Tubastatin A 0.105 | rucaparib 0.064 | [2] -0.028 | encorafenib 0.052 | pictilisib 0.129

RNF220 isoform 3 (UniProt Q5VTB9)
inactive: [1] -0.067 | idasanutlin 0.073 | [6] -0.153 | lapatinib 0.261

SDCBP isoform 2 (UniProt O00560)
Chain of UniProt O00560 (O00560 whole entry, looked up): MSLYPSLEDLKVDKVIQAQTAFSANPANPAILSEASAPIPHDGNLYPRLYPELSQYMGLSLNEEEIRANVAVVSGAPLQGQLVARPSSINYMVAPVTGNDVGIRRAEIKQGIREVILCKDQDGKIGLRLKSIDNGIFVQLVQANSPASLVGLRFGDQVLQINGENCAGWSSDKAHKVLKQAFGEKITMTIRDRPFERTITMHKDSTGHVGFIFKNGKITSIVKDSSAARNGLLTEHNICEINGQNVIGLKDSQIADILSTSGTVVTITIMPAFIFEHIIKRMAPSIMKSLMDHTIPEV
active: [2] -0.756
inactive: saracatinib -0.175 | sotrastaurin 0.042 | Tubastatin A -0.301 | [1] 0.115 | rucaparib -0.036 | encorafenib 0.032 | filanesib -0.08 | alisertib -0.236 | [6] 0.045 | gefitinib -0.054 | [5] 0.034 | lapatinib -0.04 | pictilisib 0.228

SCYL3 isoform 2 (UniProt Q8IZE3)
inactive: saracatinib 0.014 | alvocidib 0.142 | Tubastatin A -0.063 | [1] -0.042 | defactinib -0.014 | rucaparib 0.06 | [2] -0.009 | encorafenib 0.021 | [3] -0.025 | [4] 0.017 | zotarolimus 0.008 | idasanutlin -0.117 | alisertib 0.063 | [6] 0.039 | gefitinib 0.063 | [5] 0.032 | lapatinib -0.084 | pictilisib 0.018

SCLT1 (UniProt Q96NL6)
inactive: saracatinib 0.073 | sotrastaurin -0.095 | alvocidib 0 | Tubastatin A 0.116 | defactinib -0.047 | [2] 0.121 | [3] -0.087 | filanesib -0.063 | zotarolimus 0.079 | alisertib -0.205 | gefitinib -0.022 | [5] 0.046 | pictilisib 0.185
active: [4] 0.433

RUNX1 isoform 8 (UniProt Q01196)
Chain of UniProt Q01196 (Q01196 whole entry, looked up): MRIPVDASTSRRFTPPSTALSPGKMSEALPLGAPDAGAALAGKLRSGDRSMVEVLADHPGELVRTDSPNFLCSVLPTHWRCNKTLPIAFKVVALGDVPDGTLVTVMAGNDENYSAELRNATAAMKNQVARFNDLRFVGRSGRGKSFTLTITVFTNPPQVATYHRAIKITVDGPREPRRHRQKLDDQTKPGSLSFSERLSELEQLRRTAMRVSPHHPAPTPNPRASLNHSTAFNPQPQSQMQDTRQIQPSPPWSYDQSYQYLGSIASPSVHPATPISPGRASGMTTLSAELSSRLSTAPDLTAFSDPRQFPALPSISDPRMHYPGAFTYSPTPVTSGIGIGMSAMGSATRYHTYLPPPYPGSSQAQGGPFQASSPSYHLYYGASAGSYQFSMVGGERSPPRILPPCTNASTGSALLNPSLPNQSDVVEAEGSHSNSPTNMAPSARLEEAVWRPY
inactive: saracatinib -0.025 | sotrastaurin -0.132 | [1] -0.046 | defactinib 0.01 | rucaparib 0.024 | [2] 0.014 | encorafenib 0.183 | [3] 0.047 | [4] -0.055 | filanesib -0.084 | idasanutlin 0.075 | alisertib -0.292 | [6] 0.053 | gefitinib -0.074 | [5] -0.011 | lapatinib -0.001 | pictilisib 0.24

RBM48 isoform 2 (UniProt Q5RL73)
Chain of UniProt Q5RL73 (Q5RL73 whole entry, looked up): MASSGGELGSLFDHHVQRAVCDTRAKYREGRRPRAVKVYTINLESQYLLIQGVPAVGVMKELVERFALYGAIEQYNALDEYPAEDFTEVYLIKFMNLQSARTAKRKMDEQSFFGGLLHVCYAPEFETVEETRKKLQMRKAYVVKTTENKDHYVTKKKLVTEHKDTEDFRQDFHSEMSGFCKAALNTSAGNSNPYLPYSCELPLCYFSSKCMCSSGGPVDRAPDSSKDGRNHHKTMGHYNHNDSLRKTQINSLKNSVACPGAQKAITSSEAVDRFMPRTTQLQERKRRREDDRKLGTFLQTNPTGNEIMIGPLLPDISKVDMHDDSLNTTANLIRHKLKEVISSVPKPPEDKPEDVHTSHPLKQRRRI
inactive: sotrastaurin -0.001 | alvocidib -0.011 | Tubastatin A 0.016 | [1] -0.065 | [4] -0.046 | filanesib -0.049 | zotarolimus -0.076 | idasanutlin 0.04 | [6] -0.046 | gefitinib -0.024 | lapatinib 0.011 | pictilisib -0.083

RPAIN isoform 8 (UniProt Q86UA6)
inactive: saracatinib -0.036 | sotrastaurin -0.09 | alvocidib -0.036 | Tubastatin A -0.016 | defactinib -0.231 | [2] -0.082 | [3] 0.094 | [4] -0.055 | filanesib 0.006 | zotarolimus 0.028 | idasanutlin 0.109 | [6] -0.061 | lapatinib -0.063

RPS3A (UniProt D6R9B6)
inactive: saracatinib -0.125 | sotrastaurin 0.202 | Tubastatin A 0.051 | [2] -0.086 | filanesib 0.228 | idasanutlin 0.079

RNF41 (UniProt Q9H4P4)
Chain of UniProt Q9H4P4 (Q9H4P4 whole entry, looked up): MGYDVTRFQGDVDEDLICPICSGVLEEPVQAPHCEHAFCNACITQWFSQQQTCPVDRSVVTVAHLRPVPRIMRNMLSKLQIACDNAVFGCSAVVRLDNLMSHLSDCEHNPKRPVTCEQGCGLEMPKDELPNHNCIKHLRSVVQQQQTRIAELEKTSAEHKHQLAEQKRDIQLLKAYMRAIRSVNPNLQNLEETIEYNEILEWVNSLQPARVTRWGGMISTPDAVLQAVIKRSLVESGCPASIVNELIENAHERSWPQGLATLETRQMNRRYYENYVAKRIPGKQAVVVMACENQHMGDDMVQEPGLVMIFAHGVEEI
inactive: rucaparib -0.087 | encorafenib -0.016 | idasanutlin -0.031

SAP30 (UniProt O75446)
Chain of UniProt O75446 (O75446 whole entry, looked up): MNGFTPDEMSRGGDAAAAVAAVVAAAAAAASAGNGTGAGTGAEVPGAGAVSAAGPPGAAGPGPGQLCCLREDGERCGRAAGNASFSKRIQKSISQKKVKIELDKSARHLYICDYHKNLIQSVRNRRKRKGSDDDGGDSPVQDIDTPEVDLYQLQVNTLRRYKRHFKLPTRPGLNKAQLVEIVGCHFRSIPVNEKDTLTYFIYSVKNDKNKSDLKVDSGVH
inactive: saracatinib -0.018 | sotrastaurin -0.185 | alvocidib -0.035 | [1] 0.121 | defactinib -0.003 | [2] 0.014 | [3] 0.044 | [4] 0.089 | filanesib 0.044 | zotarolimus 0.047 | idasanutlin 0.024 | alisertib -0.015 | [6] -0.059 | gefitinib 0.003 | [5] -0.095 | lapatinib -0.035 | pictilisib -0.068

RPS6KA5 (UniProt O75582)
Chain of UniProt O75582 (O75582 whole entry, looked up): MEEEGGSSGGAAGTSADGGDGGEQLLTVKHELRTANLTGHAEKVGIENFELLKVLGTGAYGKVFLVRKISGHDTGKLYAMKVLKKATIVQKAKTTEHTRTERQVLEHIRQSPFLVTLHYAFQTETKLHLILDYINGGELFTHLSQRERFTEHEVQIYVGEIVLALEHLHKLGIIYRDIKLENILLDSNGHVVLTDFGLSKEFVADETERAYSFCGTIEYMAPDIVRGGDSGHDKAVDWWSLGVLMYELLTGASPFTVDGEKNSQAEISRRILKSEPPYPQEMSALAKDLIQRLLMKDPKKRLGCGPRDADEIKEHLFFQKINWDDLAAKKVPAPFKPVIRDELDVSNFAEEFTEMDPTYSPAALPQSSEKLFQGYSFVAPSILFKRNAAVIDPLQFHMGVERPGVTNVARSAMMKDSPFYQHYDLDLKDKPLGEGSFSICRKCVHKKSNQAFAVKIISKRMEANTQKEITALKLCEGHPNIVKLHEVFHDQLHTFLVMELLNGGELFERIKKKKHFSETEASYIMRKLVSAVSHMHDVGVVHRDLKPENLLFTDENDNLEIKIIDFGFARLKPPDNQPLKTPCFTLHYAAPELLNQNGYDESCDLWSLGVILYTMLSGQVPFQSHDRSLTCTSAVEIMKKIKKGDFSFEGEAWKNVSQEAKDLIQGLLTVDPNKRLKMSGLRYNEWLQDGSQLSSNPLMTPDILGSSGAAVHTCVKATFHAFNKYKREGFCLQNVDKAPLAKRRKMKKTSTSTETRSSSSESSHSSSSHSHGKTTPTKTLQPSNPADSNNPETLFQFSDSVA
inactive: [1] 0.083 | rucaparib 0.135 | encorafenib 0.148 | [4] -0.276 | alisertib -0.076 | [6] -0.185 | [5] 0.131 | lapatinib 0.057

SAFB2 (UniProt K7EQU4)
inactive: [4] 0.115 | gefitinib -0.126

SEMG2 (UniProt Q02383)
inactive: sotrastaurin -0.016 | alvocidib 0.206 | Tubastatin A 0.025 | rucaparib -0.033 | encorafenib -0.011 | filanesib -0.002 | zotarolimus -0.021 | idasanutlin -0.135 | alisertib 0.005 | gefitinib -0.008 | [5] 0.063 | pictilisib -0.021

RBMY1E (UniProt A6NEQ0)
inactive: alvocidib -0.015 | Tubastatin A 0.016 | [1] -0.049 | rucaparib -0.055 | encorafenib 0.182 | [4] 0.078 | zotarolimus 0.083 | alisertib -0.035 | gefitinib -0.07 | [5] 0.126 | lapatinib 0.044 | pictilisib 0.015
active: [6] -0.476

RNF26 (UniProt Q9BY78)
inactive: defactinib 0.119 | [3] 0.292 | pictilisib 0.065

RELA (UniProt Q04206)
inactive: saracatinib 0.027 | sotrastaurin -0.036 | Tubastatin A -0.017 | [1] 0.032 | defactinib -0.077 | rucaparib -0.026 | [2] -0.029 | encorafenib 0.044 | [3] -0.011 | [4] 0.025 | filanesib -0.002 | zotarolimus 0.024 | idasanutlin -0.039 | alisertib -0.028 | [6] -0.031 | gefitinib 0.023 | [5] 0.005 | lapatinib 0.012 | pictilisib -0.007

SERINC1 (UniProt Q9NRX5)
Chain of UniProt Q9NRX5 (Q9NRX5 whole entry, looked up): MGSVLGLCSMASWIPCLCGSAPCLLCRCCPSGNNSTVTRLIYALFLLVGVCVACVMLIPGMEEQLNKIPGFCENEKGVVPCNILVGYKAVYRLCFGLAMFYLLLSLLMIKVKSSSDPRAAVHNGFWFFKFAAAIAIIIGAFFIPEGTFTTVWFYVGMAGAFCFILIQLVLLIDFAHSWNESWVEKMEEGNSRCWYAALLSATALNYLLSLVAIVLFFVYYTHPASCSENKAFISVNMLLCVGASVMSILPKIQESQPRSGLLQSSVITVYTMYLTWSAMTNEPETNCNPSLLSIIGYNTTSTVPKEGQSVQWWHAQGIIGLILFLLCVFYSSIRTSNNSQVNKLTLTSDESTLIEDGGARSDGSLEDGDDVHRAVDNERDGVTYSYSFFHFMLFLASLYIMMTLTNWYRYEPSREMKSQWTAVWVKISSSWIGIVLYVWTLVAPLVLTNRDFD
inactive: saracatinib 0.093 | sotrastaurin -0.053 | Tubastatin A -0.128 | [1] -0.008 | defactinib 0.031 | rucaparib -0.095 | [2] -0.088 | encorafenib -0.062 | [3] 0.055 | [4] 0.073 | filanesib -0.146 | idasanutlin 0.233 | alisertib 0.073 | [6] -0.208 | gefitinib -0.266 | [5] -0.167 | lapatinib -0.227

RMDN2 isoform 2 (UniProt Q96LZ7)
Chain of UniProt Q96LZ7 (Q96LZ7 whole entry, looked up): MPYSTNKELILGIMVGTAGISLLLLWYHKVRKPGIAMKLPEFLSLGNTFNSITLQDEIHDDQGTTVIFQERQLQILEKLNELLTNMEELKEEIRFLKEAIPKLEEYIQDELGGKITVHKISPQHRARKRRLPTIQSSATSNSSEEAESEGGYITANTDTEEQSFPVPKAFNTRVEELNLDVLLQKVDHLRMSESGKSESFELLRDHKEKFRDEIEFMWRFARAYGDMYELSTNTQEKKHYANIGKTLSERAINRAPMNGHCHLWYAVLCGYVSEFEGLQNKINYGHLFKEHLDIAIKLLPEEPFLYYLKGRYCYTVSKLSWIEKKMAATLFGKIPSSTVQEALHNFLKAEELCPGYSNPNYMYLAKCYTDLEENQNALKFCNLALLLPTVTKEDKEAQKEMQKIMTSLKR
inactive: defactinib -0.218 | [3] -0.206 | [4] 0.008 | alisertib 0.389 | gefitinib -0.418 | [5] 0.191

SDC3 (UniProt O75056)
Chain of UniProt O75056 (O75056 whole entry, looked up): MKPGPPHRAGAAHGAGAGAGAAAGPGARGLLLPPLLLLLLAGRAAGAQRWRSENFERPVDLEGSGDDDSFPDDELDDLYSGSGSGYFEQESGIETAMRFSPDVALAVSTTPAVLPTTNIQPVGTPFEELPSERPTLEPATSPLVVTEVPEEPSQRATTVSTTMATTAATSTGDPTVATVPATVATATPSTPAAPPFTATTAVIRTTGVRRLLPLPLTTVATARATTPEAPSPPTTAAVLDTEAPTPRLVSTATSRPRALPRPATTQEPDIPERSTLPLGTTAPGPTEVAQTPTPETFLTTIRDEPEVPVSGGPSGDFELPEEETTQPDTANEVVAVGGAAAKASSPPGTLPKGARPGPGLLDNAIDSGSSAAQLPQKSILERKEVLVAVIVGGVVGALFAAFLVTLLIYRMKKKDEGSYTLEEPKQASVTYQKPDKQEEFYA
inactive: saracatinib -0.251 | sotrastaurin -0.074 | alvocidib 0.051 | Tubastatin A 0.163 | defactinib -0.004 | rucaparib -0.513 | [2] 0.036 | encorafenib 0.125 | [3] 0.034 | filanesib 0.081 | zotarolimus -0.045 | idasanutlin 0.166 | gefitinib 0.115 | pictilisib -0.674

RNF185 (UniProt Q96GF1)
Chain of UniProt Q96GF1 (Q96GF1 whole entry, looked up): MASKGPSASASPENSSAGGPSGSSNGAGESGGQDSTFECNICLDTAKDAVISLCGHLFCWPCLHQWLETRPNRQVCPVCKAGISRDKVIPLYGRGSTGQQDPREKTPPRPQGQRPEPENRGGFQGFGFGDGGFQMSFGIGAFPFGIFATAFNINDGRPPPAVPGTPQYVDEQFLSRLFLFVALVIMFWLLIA
inactive: alvocidib -0.003 | Tubastatin A 0.011 | [1] 0.001 | defactinib -0.023 | rucaparib 0.006 | encorafenib -0.094 | [3] 0.125 | zotarolimus 0.117 | idasanutlin -0.143 | alisertib -0.145 | [6] -0.175 | gefitinib 0.007 | [5] -0.016 | lapatinib -0.111 | pictilisib 0.076

RBM26 isoform 3 (UniProt Q5T8P6)
inactive: sotrastaurin -0.052 | filanesib 0.004 | idasanutlin 0.167

S100A10 (UniProt P60903)
Chain of UniProt P60903 (P60903 whole entry, looked up): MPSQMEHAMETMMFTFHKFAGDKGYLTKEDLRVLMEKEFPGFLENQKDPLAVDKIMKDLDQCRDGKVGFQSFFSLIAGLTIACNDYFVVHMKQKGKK
inactive: sotrastaurin -0.147 | alvocidib -0.293 | Tubastatin A 0.195 | rucaparib -0.038 | encorafenib -0.293 | filanesib -0.143 | zotarolimus -0.045 | idasanutlin 0.165 | [6] 0.093 | gefitinib 0.305 | lapatinib 0.01 | pictilisib -0.056

RBM6 (UniProt P78332)
inactive: saracatinib -0.032 | sotrastaurin -0.077 | alvocidib -0.073 | Tubastatin A -0.077 | [2] 0.247 | [4] 0.044 | filanesib -0.067 | zotarolimus 0.064 | idasanutlin 0.101 | alisertib -0.431 | [6] -0.02 | gefitinib -0.007 | [5] 0.005 | lapatinib 0.121 | pictilisib -0.044

RAB3D (UniProt O95716)
Chain of UniProt O95716 (O95716 whole entry, looked up): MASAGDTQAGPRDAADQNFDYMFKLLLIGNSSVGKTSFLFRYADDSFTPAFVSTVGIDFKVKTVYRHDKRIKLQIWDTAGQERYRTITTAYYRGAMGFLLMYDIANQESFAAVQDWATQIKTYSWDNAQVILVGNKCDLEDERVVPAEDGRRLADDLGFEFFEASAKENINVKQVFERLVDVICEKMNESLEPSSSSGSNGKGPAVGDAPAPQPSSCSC
inactive: saracatinib 0.295 | alvocidib 0.126 | Tubastatin A 0.024 | [1] 0.022 | defactinib 0.064 | rucaparib -0.021 | [2] -0.016 | encorafenib -0.043 | [3] -0.094 | zotarolimus -0.08 | idasanutlin 0.026 | alisertib 0.007 | [6] 0.002 | gefitinib 0.243 | [5] -0.07 | lapatinib 0.002 | pictilisib -0.153

RICTOR isoform 3 (UniProt Q6R327)
active: sotrastaurin 0.708
inactive: saracatinib 0.087 | Tubastatin A 0.092 | [1] 0.114 | rucaparib -0.128 | [2] 0.154 | encorafenib 0.068 | filanesib -0.028 | idasanutlin -0.066 | [6] 0.003 | gefitinib 0.059 | lapatinib 0.186 | pictilisib -0.062
